The list is not random: actives were taken first. Their share in the collection is about 10%.
NPR1 antag: Natriuretic polypeptide receptor (hNpr1) antagonism - Primary qHTS | Atrial natriuretic peptide receptor 1 (Homo sapiens), P16066 | HEK293 hNpr1 GloSensor cGMP, ANP-stimulated luminescence | Potency, µM (titrated, usually from 46.3 µM), for inactives: at the highest dose activity change, negative = inhibition, most hits filed as inhibitors | 76,000 compounds, 1.6% hits | AID 1347048, 2019; calls by dose curve; note: nearly all actives have a fitted effect of over 60% in size
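Compound pre-incubated 30 min at room temperature on GloSensor-loaded HEK293 cells stably carrying hNpr1 and the pGS-40F cGMP biosensor. Stimulation uses hNppA at 0.1 nM final; luminescence is taken at baseline and 20 min post-agonist.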
NIH3T3 tox: Cytotoxic Profiling in NIH 3T3 Cell Line of Diverse Libraries Using Quantitative High-Throughput Screening; NIH 3T3 viability, CellTiter-Glo ATP luminescence, 48-72 h; Potency, µM (titrated, usually from 96.7 µM), for inactives: at the highest dose activity change, negative = cytotoxicity, most hits filed as inhibitors; 94,000 compounds, 4.3% hits; note: nearly all actives have a fitted effect of over 55% in size
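NIH 3T3 cells at 400 cells/well received 23 nL of compound by pintool and were incubated 48 or 72 h at 37 °C. Viability was read as ATP-coupled CellTiter-Glo luminescence.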
GPT2 inh: Primary qHTS assay for inhibitors of Glutamate pyruvate transaminase 2 (GPT2); Alanine aminotransferase 2 (Homo sapiens), Q8TD30; Recombinant GPT2, coupled pyruvate oxidase/HRP Amplex Red fluorescence; Potency, µM (series often up to 57.7 µM), for inactives: at the highest dose activity change, negative = inhibition, usual class: inhibitors; 100,000 compounds, 0.25% hits; note: nearly all actives have a fitted effect of over 60% in size
Target sequence (Q8TD30 whole entry, looked up): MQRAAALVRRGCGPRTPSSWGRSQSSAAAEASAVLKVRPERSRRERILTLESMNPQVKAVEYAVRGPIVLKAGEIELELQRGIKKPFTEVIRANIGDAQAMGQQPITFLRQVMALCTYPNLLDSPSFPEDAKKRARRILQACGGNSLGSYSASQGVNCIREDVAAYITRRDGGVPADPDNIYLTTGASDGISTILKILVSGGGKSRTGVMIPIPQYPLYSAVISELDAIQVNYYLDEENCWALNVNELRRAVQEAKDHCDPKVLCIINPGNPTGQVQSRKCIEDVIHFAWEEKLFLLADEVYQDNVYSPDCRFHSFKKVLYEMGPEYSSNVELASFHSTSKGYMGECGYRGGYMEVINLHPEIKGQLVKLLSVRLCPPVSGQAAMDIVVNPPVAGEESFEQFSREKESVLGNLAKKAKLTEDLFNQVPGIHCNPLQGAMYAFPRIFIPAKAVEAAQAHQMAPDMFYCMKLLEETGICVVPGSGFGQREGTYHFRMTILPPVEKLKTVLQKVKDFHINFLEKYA
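Fluorescence of coupled pyruvate oxidase/HRP/Amplex Red system (50uM Amplex, 30 min, dark) reports pyruvate formed by GPT2. Enzyme reaction: 10ng/uL GPT2, 2mM L-alanine, 250uM a-KG, 30 min room temperature, pH 7.5; 50uM AOA control.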
Luciferase inh: Firefly luciferase inhibition profiling of diverse chemical library using quantitative high-throughput screening; Potency, µM (doses to about 115 µM), hits mostly inhibitors; purified P. pyralis luciferase, luminescence, biochemical; 76,000 compounds, 2.5% hits; Luciferin 4-monooxygenase (Photinus pyralis), P08659; note: nearly all actives have a fitted effect of over 65% in size
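Inhibitors were tested against purified firefly luciferase in a biochemical, low-substrate format (both substrates at 10uM) and luminescence measured with a CCD imager.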
HEK293 tox: Cytotoxic Profiling in HEK 293 Cell Line of Diverse Libraries Using Quantitative High-Throughput Screening; 94,000 compounds, 6.6% hits; Potency, µM (series often up to 115 µM), inactives show at the top dose activity change, negative = cytotoxicity, most hits filed as inhibitors; HEK 293 viability, ATP luminescence (CellTiter-Glo), 48-72 h; note: nearly all actives have a fitted effect of over 60% in size
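Pintool-delivered compounds were incubated with HEK 293 cells (250 cells/well) at 37 degree Celsius for 48 or 72 hr. ATP-dependent luminescence (CellTiter-Glo) then reported remaining viable cells.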
Numbers without * were called inactive; [ ] = dose if it differs, or a comment. Unless noted, calls come from the whole dose curve; as a rule, active = well fitted curve in the direction sought with a large enough effect; inconclusive = small, poorly fitted or top-dose-only effect, or another doubt; inactive = no such curve, though single readings can be large; an effect the other way counts as inactive or inconclusive. % is set by controls: 0 for no effect and ±100 for the full control effect; potency is the fitted concentration of half-maximal effect.

Results for CN1c2cc(C(=O)N3CCN(c4ccccc4)CC3)ccc2C(=O)N2CCCCCC21 (stereo not drawn) ?
NPR1 antag: -1%; NIH3T3 tox: inconclusive; GPT2 inh: -2%; Luciferase inh: inactive; HEK293 tox: inconclusive

Results for COC(=O)c1ccccc1S(=O)(=O)N1CCC(c2cc(-c3cccc(C)c3)n[nH]2)CC1 ?
NPR1 antag: 1%; NIH3T3 tox: 40µM*; GPT2 inh: inactive; Luciferase inh: inactive; HEK293 tox: 45µM*

Results for NC(=O)COc1ccc(C(=O)N[C@@H]2CN(Cc3ccccn3)CCC[C@H]2O)cc1 ?
NPR1 antag: 4%[70.6 µM]; NIH3T3 tox: inconclusive; GPT2 inh: -14%[88.5 µM]; Luciferase inh: inactive; HEK293 tox: inconclusive

How did Cc1cc(C)cc(-c2ccc(CN3CCCC3C(=O)NCc3ccc(C(F)(F)F)cc3)cc2)c1 (stereo not drawn) do in these assays?
NIH3T3 tox: 35µM*; GPT2 inh: -7%; HEK293 tox: 40µM*

Results for CCCCCN(CCC(=O)NCCCOC)C(=O)c1ccoc1 ?
NPR1 antag: -9%; NIH3T3 tox: inconclusive; GPT2 inh: inactive; Luciferase inh: inactive; HEK293 tox: inconclusive

Results for COCCN1C(=O)CS(=O)(=O)C12CCN(C(=O)c1cccc(OC)c1)CC2 ?
NPR1 antag: 3%; NIH3T3 tox: -20%; GPT2 inh: inconclusive; Luciferase inh: inactive; HEK293 tox: -11%

How did Cc1ccc(C)c(Cn2ccn3nc(-c4ccc(F)cc4)c(CO)c3c2=O)c1 do in these assays?
NPR1 antag: inconclusive; NIH3T3 tox: inconclusive; GPT2 inh: inactive; Luciferase inh: inactive; HEK293 tox: 35µM*

Results for COCCNC(=O)c1ccc(CC2CCN(C(=O)Cc3ccccc3)CC2)cc1 ?
NPR1 antag: -2%; NIH3T3 tox: -19%; GPT2 inh: -6%; Luciferase inh: inactive; HEK293 tox: -29%

What do the screens show for `C1=C(c2nc(-c3cncnc3)cc3c2ccn3Cc2cccnc2)CCOC1`?
NPR1 antag: 3%[70.6 µM]; NIH3T3 tox: inconclusive; GPT2 inh: -13%[88.5 µM]; Luciferase inh: inactive; HEK293 tox: -16%[172 µM]

How did COc1ccccc1-c1cccc(CN2CCC(N[S+](=O)([O-])c3ccccc3)CC2)c1 do in these assays?
NIH3T3 tox: 32µM*; GPT2 inh: inactive; HEK293 tox: 40µM*

What do the screens show for `O=C(c1ccc(-c2ncc3cnc(-c4cccc(F)c4)cn23)cc1)N1CC(O)C1`?
NPR1 antag: 2%[70.6 µM]; NIH3T3 tox: inconclusive; GPT2 inh: inactive; Luciferase inh: inactive; HEK293 tox: inconclusive

What do the screens show for `COCCN[C@@H]1C[C@@H]2c3[nH]c4ccccc4c3C[C@@H](C(=O)OC)N2[C@H](c2ccccc2)C1`?
NPR1 antag: inconclusive; NIH3T3 tox: 32µM*; GPT2 inh: 5%[88.5 µM]; Luciferase inh: inconclusive; HEK293 tox: 28µM*

What do the screens show for `COc1ccc(C2Cn3nnc(-c4noc(-c5cccs5)n4)c3CO2)cc1` (stereo not drawn)?
NPR1 antag: -8%; NIH3T3 tox: -8%; GPT2 inh: inactive; Luciferase inh: inactive; HEK293 tox: -2%

How did O=C(NC1CCCCC1)c1c(-c2cccnc2)cc(=O)n2c1CCCC2 do in these assays?
NIH3T3 tox: -24%; GPT2 inh: inconclusive; HEK293 tox: -32%

What do the screens show for `CN(Cc1ccccc1)C(=O)C[C@@H]1CCNC[C@@H]1Cc1cc(COc2ccccc2)on1`?
NPR1 antag: -20%[70.6 µM]; NIH3T3 tox: 28µM*; GPT2 inh: 1%[88.5 µM]; Luciferase inh: inactive; HEK293 tox: 50µM*

Results for O=C(c1cccc(Cl)c1)N1CCN(c2cc(-c3ccccc3)[nH]n2)CC1 ?
NPR1 antag: -22%; NIH3T3 tox: inconclusive; GPT2 inh: inactive; Luciferase inh: inactive; HEK293 tox: 45µM*

Results for CC1(c2ccccc2)N(Cc2cccnc2)C(=O)OC12CCN(C(=O)Cc1ccccc1)CC2 (stereo not drawn) ?
NPR1 antag: 8%; NIH3T3 tox: inconclusive; GPT2 inh: -8%; Luciferase inh: inactive; HEK293 tox: -8%

How did O=C(N[C@@H]1CCOC[C@H]1Oc1ccccn1)c1ccc(N2CCCC2=O)cc1 do in these assays?
NPR1 antag: 4%; NIH3T3 tox: -32%; GPT2 inh: inactive[11.5 µM]; Luciferase inh: inactive; HEK293 tox: -17%

How did CC(=O)NC1(C)CCN(Cc2ccc(-c3cccc(C(F)(F)F)c3)cc2)C1 (stereo not drawn) do in these assays?
NPR1 antag: -15%[70.6 µM]; NIH3T3 tox: 45µM*; GPT2 inh: inactive; Luciferase inh: 63µM*; HEK293 tox: 50µM*

How did O=C(NC1CCN(c2cc(-c3ccc(F)cc3)[nH]n2)C1)c1cccc(OC(F)(F)F)c1 (stereo not drawn) do in these assays?
NPR1 antag: -12%; NIH3T3 tox: inconclusive; GPT2 inh: -14%; Luciferase inh: inactive; HEK293 tox: 40µM*

Results for O=C(NCCN1CCCCC1)c1ccc(-c2ccc(N3CCSCC3)nc2)cc1 ?
NPR1 antag: -21%; NIH3T3 tox: 28µM*; GPT2 inh: inactive; Luciferase inh: inactive; HEK293 tox: 35µM*

What do the screens show for `CCOC(=O)c1ccc(N2CCN(CCC3c4cccnc4C(=O)N3c3c(C)cccc3C)CC2)cc1` (stereo not drawn)?
NIH3T3 tox: inconclusive; GPT2 inh: 4%[27.3 µM]; HEK293 tox: 35µM*

How did COc1ccccc1-c1ccc(C(=O)N2CCC(NC(=O)C3CCCC3)CC2)cc1 do in these assays?
NIH3T3 tox: inconclusive; GPT2 inh: inactive; HEK293 tox: inconclusive

How did c1ccc(CN[C@@H]2C[C@@H]3CO[C@H](c4ccccc4)C[C@@H]3C2)cc1 do in these assays?
NIH3T3 tox: -26%; HEK293 tox: inconclusive

How did COc1ccc(-c2noc(-c3ccc(N4CCCOCC4)nc3)n2)cc1 do in these assays?
NPR1 antag: inconclusive; NIH3T3 tox: inconclusive; GPT2 inh: inactive; Luciferase inh: inconclusive; HEK293 tox: inconclusive

How did COCCNC(=O)C1CCN(C(=O)c2ccc(-c3ccccc3OC)cc2)CC1 do in these assays?
NIH3T3 tox: -15%; GPT2 inh: 2%; HEK293 tox: -7%

Results for COc1ccc(N2C(=O)CSC23CCN(C(=O)NCc2ccccc2)CC3)cc1 ?
NPR1 antag: 4%; NIH3T3 tox: -16%; GPT2 inh: inactive; Luciferase inh: inactive; HEK293 tox: inconclusive
